# Data reported in ChEMBL document CHEMBL1961873, “Compounds: GSK PKIS; Assays: Nanosyn kinase panel” (2012).
# Tests used:
# [1] = biological target: T1, Muscle, skeletal receptor tyrosine-protein kinase (Homo sapiens) (UniProt O15146); settings: at 1 µM;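 note: reported value is the mean percent inhibition of MuSK kinase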
# T1 sequence (whole entry): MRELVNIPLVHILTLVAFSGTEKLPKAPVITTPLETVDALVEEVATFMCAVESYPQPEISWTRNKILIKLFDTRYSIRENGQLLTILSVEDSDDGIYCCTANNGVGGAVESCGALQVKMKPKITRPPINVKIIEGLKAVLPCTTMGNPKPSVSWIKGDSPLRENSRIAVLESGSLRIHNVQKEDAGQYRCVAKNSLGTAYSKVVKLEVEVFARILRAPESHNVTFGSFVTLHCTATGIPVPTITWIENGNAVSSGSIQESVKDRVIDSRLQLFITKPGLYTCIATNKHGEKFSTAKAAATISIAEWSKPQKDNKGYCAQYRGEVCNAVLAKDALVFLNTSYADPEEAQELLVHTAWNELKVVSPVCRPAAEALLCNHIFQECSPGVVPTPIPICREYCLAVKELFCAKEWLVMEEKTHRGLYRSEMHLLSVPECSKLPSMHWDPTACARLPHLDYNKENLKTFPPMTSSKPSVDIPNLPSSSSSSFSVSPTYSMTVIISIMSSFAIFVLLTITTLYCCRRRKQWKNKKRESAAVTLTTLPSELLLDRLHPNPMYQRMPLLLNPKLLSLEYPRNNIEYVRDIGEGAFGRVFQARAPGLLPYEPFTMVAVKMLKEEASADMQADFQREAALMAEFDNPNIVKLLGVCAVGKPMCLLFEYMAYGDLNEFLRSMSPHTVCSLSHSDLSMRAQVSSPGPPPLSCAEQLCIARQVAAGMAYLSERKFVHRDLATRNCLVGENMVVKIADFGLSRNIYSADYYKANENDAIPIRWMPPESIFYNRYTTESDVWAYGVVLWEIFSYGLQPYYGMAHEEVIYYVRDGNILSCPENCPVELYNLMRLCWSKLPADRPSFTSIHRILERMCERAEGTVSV
# [2] = biological target: Platelet-derived growth factor receptor alpha (Homo sapiens) (UniProt P16234); settings: at 0.1 µM
# Platelet-derived growth factor receptor alpha (Homo sapiens), sequence (P16234 whole entry): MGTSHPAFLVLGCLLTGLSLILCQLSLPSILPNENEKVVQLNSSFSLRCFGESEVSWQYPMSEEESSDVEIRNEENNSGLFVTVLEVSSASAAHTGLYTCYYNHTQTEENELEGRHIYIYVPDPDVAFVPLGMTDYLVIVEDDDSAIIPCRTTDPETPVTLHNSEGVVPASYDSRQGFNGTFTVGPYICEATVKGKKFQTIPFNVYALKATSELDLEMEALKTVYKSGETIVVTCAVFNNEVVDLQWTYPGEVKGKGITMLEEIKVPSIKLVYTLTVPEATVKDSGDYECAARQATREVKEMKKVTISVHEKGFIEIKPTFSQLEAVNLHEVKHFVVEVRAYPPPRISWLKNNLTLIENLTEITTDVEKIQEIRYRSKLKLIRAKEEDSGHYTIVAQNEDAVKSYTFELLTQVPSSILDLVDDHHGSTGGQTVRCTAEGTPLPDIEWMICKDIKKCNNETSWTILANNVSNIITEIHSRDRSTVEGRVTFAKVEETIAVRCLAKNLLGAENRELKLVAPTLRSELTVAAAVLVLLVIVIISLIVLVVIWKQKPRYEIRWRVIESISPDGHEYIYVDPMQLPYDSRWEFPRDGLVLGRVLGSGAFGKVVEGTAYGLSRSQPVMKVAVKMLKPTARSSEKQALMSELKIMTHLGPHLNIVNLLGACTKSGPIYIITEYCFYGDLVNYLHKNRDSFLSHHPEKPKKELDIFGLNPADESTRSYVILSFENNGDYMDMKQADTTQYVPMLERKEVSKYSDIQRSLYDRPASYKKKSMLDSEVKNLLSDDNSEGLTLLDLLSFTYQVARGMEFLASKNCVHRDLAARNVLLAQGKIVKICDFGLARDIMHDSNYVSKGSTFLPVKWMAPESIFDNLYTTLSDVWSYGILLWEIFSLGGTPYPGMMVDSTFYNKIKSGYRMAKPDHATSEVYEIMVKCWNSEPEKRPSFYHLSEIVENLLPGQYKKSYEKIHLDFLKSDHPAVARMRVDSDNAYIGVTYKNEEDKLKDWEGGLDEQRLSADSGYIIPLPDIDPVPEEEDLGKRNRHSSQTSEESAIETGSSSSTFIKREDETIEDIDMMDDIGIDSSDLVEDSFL
# [3] = biological target: Platelet-derived growth factor receptor alpha (Homo sapiens) (UniProt P16234); settings: at 1 µM
# [4] = system: Platelet-derived growth factor receptor alpha (Homo sapiens), P16234 [D842V]; settings: at 0.1 µM
# [5] = system: Platelet-derived growth factor receptor alpha (Homo sapiens), P16234 [D842V]; settings: at 1 µM
# [6] = system: Platelet-derived growth factor receptor alpha (Homo sapiens), P16234 [T674I]; settings: at 0.1 µM
# Platelet-derived growth factor receptor alpha (Homo sapiens), P16234 [T674I], sequence (P16234 whole entry T674I): as the sequence (P16234 whole entry) above, with T674I counted along it
# [7] = system: Platelet-derived growth factor receptor alpha (Homo sapiens), P16234 [T674I]; settings: at 1 µM
# [8] = system: Platelet-derived growth factor receptor alpha (Homo sapiens), P16234 [V561D]; settings: at 0.1 µM
# Platelet-derived growth factor receptor alpha (Homo sapiens), P16234 [V561D], sequence (P16234 whole entry V561D): as the sequence (P16234 whole entry) above, with V561D counted along it
# [9] = system: Platelet-derived growth factor receptor alpha (Homo sapiens), P16234 [V561D]; settings: at 1 µM
# [10] = biological target: Platelet-derived growth factor receptor beta (Homo sapiens) (UniProt P09619); settings: at 0.1 µM
# [11] = biological target: Platelet-derived growth factor receptor beta (Homo sapiens) (UniProt P09619); settings: at 1 µM
# [12] = biological target: Tyrosine-protein kinase FRK (Homo sapiens) (UniProt P42685); settings: at 0.1 µM
# Tyrosine-protein kinase FRK (Homo sapiens), sequence (P42685 whole entry): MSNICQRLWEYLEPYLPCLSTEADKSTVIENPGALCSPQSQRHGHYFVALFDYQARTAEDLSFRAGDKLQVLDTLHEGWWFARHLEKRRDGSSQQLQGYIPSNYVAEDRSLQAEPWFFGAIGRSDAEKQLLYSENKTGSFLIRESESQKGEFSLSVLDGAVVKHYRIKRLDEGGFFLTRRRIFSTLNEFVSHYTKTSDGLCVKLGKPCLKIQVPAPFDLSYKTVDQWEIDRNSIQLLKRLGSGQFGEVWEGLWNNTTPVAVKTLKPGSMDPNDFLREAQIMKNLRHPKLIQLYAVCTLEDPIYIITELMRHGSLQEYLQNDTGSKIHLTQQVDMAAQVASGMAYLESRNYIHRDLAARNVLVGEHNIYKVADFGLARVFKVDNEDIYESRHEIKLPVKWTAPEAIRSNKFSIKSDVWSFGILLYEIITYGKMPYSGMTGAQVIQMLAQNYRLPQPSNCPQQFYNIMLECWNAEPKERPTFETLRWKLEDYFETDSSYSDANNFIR
# [13] = biological target: Tyrosine-protein kinase FRK (Homo sapiens) (UniProt P42685); settings: at 1 µM
# [14] = biological target: Proto-oncogene tyrosine-protein kinase receptor Ret (Homo sapiens) (UniProt P07949); settings: at 0.1 µM
# Proto-oncogene tyrosine-protein kinase receptor Ret (Homo sapiens), sequence (P07949 whole entry): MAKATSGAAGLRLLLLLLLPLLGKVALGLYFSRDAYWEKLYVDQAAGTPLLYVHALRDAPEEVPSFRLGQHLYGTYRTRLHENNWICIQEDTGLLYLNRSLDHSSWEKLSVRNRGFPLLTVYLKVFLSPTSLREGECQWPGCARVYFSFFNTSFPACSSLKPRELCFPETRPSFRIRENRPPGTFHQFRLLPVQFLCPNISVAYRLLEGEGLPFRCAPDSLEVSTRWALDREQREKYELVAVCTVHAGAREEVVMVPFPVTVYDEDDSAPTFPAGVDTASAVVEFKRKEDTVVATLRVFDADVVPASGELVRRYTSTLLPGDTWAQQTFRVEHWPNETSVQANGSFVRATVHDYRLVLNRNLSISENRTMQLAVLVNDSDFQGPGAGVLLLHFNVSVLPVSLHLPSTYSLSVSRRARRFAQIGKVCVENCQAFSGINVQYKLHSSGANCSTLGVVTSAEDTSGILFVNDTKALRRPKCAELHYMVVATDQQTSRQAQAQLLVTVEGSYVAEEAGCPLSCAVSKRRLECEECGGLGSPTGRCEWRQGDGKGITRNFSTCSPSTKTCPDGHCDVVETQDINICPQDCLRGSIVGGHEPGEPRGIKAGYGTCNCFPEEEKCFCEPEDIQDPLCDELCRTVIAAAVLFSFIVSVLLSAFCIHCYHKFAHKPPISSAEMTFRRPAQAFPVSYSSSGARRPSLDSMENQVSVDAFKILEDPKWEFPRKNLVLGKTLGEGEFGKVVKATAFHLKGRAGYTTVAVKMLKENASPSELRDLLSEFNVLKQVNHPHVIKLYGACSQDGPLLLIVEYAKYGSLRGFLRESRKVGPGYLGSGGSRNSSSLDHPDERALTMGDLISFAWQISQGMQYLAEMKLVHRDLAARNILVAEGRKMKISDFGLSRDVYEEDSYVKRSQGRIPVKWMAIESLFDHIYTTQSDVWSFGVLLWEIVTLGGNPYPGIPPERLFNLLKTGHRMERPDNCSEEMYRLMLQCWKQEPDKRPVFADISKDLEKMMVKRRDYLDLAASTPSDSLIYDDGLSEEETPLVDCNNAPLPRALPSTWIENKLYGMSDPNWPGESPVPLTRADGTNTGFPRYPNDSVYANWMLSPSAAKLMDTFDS
# [15] = biological target: Proto-oncogene tyrosine-protein kinase receptor Ret (Homo sapiens) (UniProt P07949); settings: at 1 µM
# [16] = system: Proto-oncogene tyrosine-protein kinase receptor Ret (Homo sapiens), P07949 [V804L]; settings: at 0.1 µM
# [17] = system: Proto-oncogene tyrosine-protein kinase receptor Ret (Homo sapiens), P07949 [V804L]; settings: at 1 µM
# [18] = system: Proto-oncogene tyrosine-protein kinase receptor Ret (Homo sapiens), P07949 [Y791F]; settings: at 0.1 µM
# [19] = biological target: Protein-tyrosine kinase 2-beta (Homo sapiens) (UniProt Q14289); settings: at 0.1 µM
# [20] = biological target: Protein-tyrosine kinase 2-beta (Homo sapiens) (UniProt Q14289); settings: at 1 µM
Structure (SMILES),inhibition [1] [%],inhibition [2] [%],inhibition [3] [%],inhibition [4] [%],inhibition [5] [%],inhibition [6] [%],inhibition [7] [%],inhibition [8] [%],inhibition [9] [%],inhibition [10] [%],inhibition [11] [%],inhibition [12] [%],inhibition [13] [%],inhibition [14] [%],inhibition [15] [%],inhibition [16] [%],inhibition [17] [%],inhibition [18] [%],inhibition [19] [%],inhibition [20] [%]
NC(=O)c1cc(-c2ccc(F)cc2)cc(-c2ccncc2)c1N,1.32,3.04,7.4,1.68,12.2,4.18,7.19,3.94,4.61,2.02,5.05,1.66,1.82,6.04,1.69,2.31,2.03,4.64,,
CNC(=O)c1cncc(/C=C/c2c(C)cccc2C)c1,5.15,8.57,34.4,0.09,4.23,0.35,1.37,21.3,48,7.03,26.2,1.71,17.3,4.57,7.32,-0.1,6.46,1.16,-2.5,-2.35
C#Cc1cccc(Nc2ncnc3ccc(OCCCCNCCS(C)(=O)=O)cc23)c1,2.93,16.4,30.4,6.83,11.5,8.07,25.4,5.37,10.6,9.53,20.5,5.22,4.16,14.3,18.9,4.06,11.9,17.9,12.1,10.3
Cc1ccc(C(=O)NC2CCC2)cc1-c1ccc(C(=O)NCC2CC2)cc1,3.12,1.47,4.53,3.52,0.66,3.43,3.17,2.49,5.32,-0.12,4.37,1.45,0.56,7.54,8.34,4.17,-0.01,2.44,4.2,4.27
Fc1ccc(-c2c(-c3ccncc3)nc3n2CCS3)cc1,1.19,4.27,11.9,1.59,3.82,3.55,3.84,2.1,2.96,1.36,5.75,1.6,2.05,1.13,7.86,3.1,6.64,3.14,10.7,4.18
COc1ccc2cc(-c3c(-c4ccncc4)nc(-c4ccc([S+](C)[O-])cc4C)n3C)ccc2c1 (stereo not drawn),0.57,0.98,12.4,-0.45,2.27,0.22,2.22,-2.47,5.84,0.23,5.35,-0.28,-0.05,2.66,22.2,1.07,2.78,2,-4.54,-2.74
COc1ccc(-c2ccc3c(NC(=O)C4CC4)n[nH]c3n2)cc1,3.83,3.05,12.2,1.56,5.35,3.4,7.13,4.3,9.71,1.45,5.91,0.53,-0.31,0.65,1.93,6.95,9.13,0.39,0.18,6.52
COc1cccc(/C=N/Nc2ncnc3c2cnn3-c2cccc(OC)c2)c1,3.43,2.69,14.9,2.84,7.96,2.59,6.59,2.65,7.82,4.05,11,2.06,3.36,0.27,6.95,0.36,1.63,3.95,1,10.2
Fc1ccc(-c2nc3n(c2-c2ccncc2)CCS3)cc1,2.27,6.42,11.1,4.17,3.44,5.4,6.09,-0.4,4.82,3.87,8.35,1.92,3.19,4.05,8.81,9.59,12.6,5.15,9.18,6.63
Fc1ccc(-c2ncn(C3CCNCC3)c2-c2ccnc(Oc3ccc(F)c(F)c3)n2)cc1,4.68,11,14.7,2.91,3.42,1.08,7.95,2.26,5.74,5.46,10.6,2.06,2.77,3.19,7.38,4.74,11.2,7.7,4.15,11.9
Fc1ccc(-c2ncn(CCCN3CCOCC3)c2-c2ccncc2)cc1,1.32,6.11,7.26,2.37,1.54,1.55,-0.15,-0.24,3.42,-0.37,6.02,0.05,-1.57,0.8,2.72,-0.64,0.11,2.85,0.29,-0.89
COC(=O)Nc1nc2ccc(Sc3ccc(NC(=O)Nc4cc(C(F)(F)F)ccc4F)cc3)cc2[nH]1,78.7,10.8,57.6,0.97,1.45,7.2,74.8,11.9,56.3,4.35,16.5,0.1,0.7,24.7,74.1,9.72,58,23,2.56,0.15
Clc1ccc(CNc2nccc(-c3cnn4ncccc34)n2)cc1,3.54,4.87,15.4,0.87,4.84,0.55,2.46,1.98,7.98,3.92,13.8,0.01,1.32,0.88,5.75,-0.76,5.56,-0.42,-4.51,2.8
CCc1nccc2c1nc(-c1nonc1N)n2CC,0.59,5.23,11.5,2.48,9.06,2.57,0.49,0.72,6.72,2.42,14,0.24,-0.39,0.76,9.96,4.16,1.71,3.64,3.87,0.03
O=C(Nc1n[nH]c2cc(-c3cc(F)ccc3F)ccc12)C1CC1,10.1,7.53,18.3,2.07,7.89,5.2,9.61,3.2,13.2,3.6,14.1,2.44,0.71,6.14,10.3,3.33,2.9,7.68,9.57,10.3
